Bioassay records from PubChem BioAssay.
Pf Dd2 growth: P. falciparum Dd2 growth inhibitors, primary screen, SYBR Green fluorescence, single dose replicates; activity change, % at 10 µM; 72 h; hits give low values; 94,000 compounds, 2.3% hits; AID 1159554, 2015; in the data active means activity change below about -80%; inconclusive means no clear call, values can overlap the other calls
C diff HTS: C. difficile growth inhibitors, primary screen, HTS; Clostridium difficile clinical isolate growth, OD600, 24 h; hits give low values; growth activity, negative = inhibition, % at 16 µg/mL (by protocol); 86,000 compounds, 0.25% hits; AID 1259249, 2017;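 active means mean growth activity at or below -80% and every replicate also at or below -80%; inconclusive means mean at or below -80% but some replicate above -80%; inactive means mean growth activity above -80%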;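 further: 0% = DMSO wells and -100% = levofloxacin 16 µg/mL wells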
Starred values were filed as active, the others as inactive; ? = inconclusive; nt = no result shown; ! = a repeat was not active. A selection: hits, their analogues and other compounds. The true share with any hit is near 2.4%.

SMILES	Pf Dd2 growth	C diff HTS
Cc1ccccc1S(=O)(=O)N1[C@H](C#N)[C@H](c2ccc(C#CC3CCCC3)cc2)[C@@H]1CO	-89.7*	7.8
O=S(=O)(c1ccc(F)cc1)N1CC[C@@H]2[C@@H](CO)Nc3ccc(C#Cc4cccc(F)c4)cc3[C@@H]21	-10.4	36.0
CCCN(C)C[C@H]1OCCCC[C@@H](C)Oc2ccc(NS(=O)(=O)c3ccc(Cl)cc3)cc2C(=O)N([C@@H](C)CO)C[C@H]1C	-85.9*	8.7
C[C@@H]1CCCCO[C@H](CN(C)C(=O)c2ccccc2)[C@@H](C)CN([C@@H](C)CO)C(=O)c2cc(NC(=O)Nc3cccc4ccccc34)ccc2O1	-82.4*	0.4
C[C@H](CO)N1C[C@H](C)[C@H](CN(C)Cc2ccncc2)Oc2cc(-c3ccccc3)ccc2S1(=O)=O	-40.5	nt
CC(C)NC(=O)N1[C@H](C#N)[C@@H](c2ccc(C#CC3CCCCC3)cc2)[C@@H]1CO	-73.4	-7.2
C[C@@H]1CN([C@@H](C)CO)C(=O)Cc2cc(NS(=O)(=O)c3cn(C)cn3)ccc2O[C@@H]1CN(C)S(C)(=O)=O	20.8	-4.0
C/C=C/c1ccc([C@H]2[C@@H](CO)N(c3nc(C)c(C)s3)[C@@H]2CNCC(C)C)cc1	-96.0*	33.3
C[C@@H]1CN([C@H](C)CO)C(=O)c2c(c3ccccc3n2C)-c2ccccc2CO[C@@H]1CN(C)C(=O)Nc1ccc(-c2ccccc2)cc1	-82.6*	-2.6
OC[C@H]1[C@H](c2ccc(-c3ccc(F)cc3)cc2)[C@@H]2CN(CCC(F)(F)F)CCCCN12	-64.9	35.9
COc1ccc2c3c([nH]c2c1)[C@@H](CO)N(CC1CC1)CC31CN(C(=O)c2ccc(F)cc2)C1	-54.8	-4.7
COc1ccccc1-c1ccc2c(c1)[C@H]1[C@H](CCN1C(=O)C1CCC1)[C@@H](CO)N2	6.7	16.4
C[C@H]1CN([C@@H](C)CO)C(=O)c2c(c3ccccc3n2C)-c2ccccc2CO[C@@H]1CN(C)C(=O)Nc1ccc(F)cc1	-37.4	10.3
Cc1noc(C)c1NC(=O)Nc1ccc2c(c1)C(=O)N([C@H](C)CO)C[C@@H](C)[C@H](CN(C)Cc1ccc(Cl)c(Cl)c1)OCCCC[C@H](C)O2	-85.6*	10.3
C[C@@H]1CN([C@H](C)CO)C(=O)c2cccc(NC(=O)c3ccc(-c4nccs4)cc3)c2O[C@H]1CN(C)Cc1ccccc1	-18.7	-4.5
CCCN(C)C[C@H]1OCCCC[C@@H](C)Oc2ccc(NS(=O)(=O)c3ccc(C)cc3)cc2C(=O)N([C@H](C)CO)C[C@@H]1C	-52.3	14.2
CC(C)OC(=O)N(C)C[C@@H]1OCc2ccccc2-c2ccccc2C(=O)N([C@H](C)CO)C[C@@H]1C	21.0	0.0
C[C@H]1CN([C@@H](C)CO)C(=O)c2cccc(NC(=O)C3CCCCC3)c2O[C@H]1CN(C)C	-0.6	18.9
C[C@@H]1CN([C@@H](C)CO)C(=O)c2c(c3ccccc3n2C)-c2ccccc2CO[C@H]1CN(C)Cc1ccc2c(c1)OCO2	-82.9*	3.2
C[C@@H]1CN([C@H](C)CO)C(=O)c2cc(NC(=O)Nc3ccccc3)ccc2O[C@@H](C)CCCCO[C@@H]1CN(C)Cc1ccccc1	-82.1*	nt
C[C@H](CO)N1C[C@H](C)[C@H](CN(C)Cc2ccc(C(=O)Nc3ccccc3N)cc2)Oc2ccc(NC(=O)Nc3ccccc3)cc2C1=O	-70.3	-4.1
CN1c2ccc(C3=CCCCC3)cc2[C@@H]2[C@@H](CCN2C(=O)C2CC2)[C@@H]1CO	-33.4	4.2
O=C(Nc1ccccc1Cl)N1[C@@H]2CNC[C@H]1C2c1ccc(/C=C/c2ccccc2)cc1 (some centres not stated)	-42.4	13.2
O=C(CCN1CCCCC1)NCC[C@@H]1CC[C@H](NC(=O)C2CCCCC2)[C@@H](CO)O1	14.5	2.0
C[C@@H]1CN([C@H](C)CO)C(=O)c2cccc(NC(=O)CCCCCC(=O)Nc3ccccc3N)c2O[C@H]1CN(C)Cc1ccccc1	-88.2*	1.2
SMILES	Pf Dd2 growth	C diff HTS
C[C@H]1CN([C@@H](C)CO)S(=O)(=O)c2ccc(C#Cc3ccccc3)cc2O[C@H]1CN(C)C(=O)C1CC1	-88.0*	-4.0
C[C@@H]1CN([C@@H](C)CO)C(=O)c2c(c3ccccc3n2C)-c2ccccc2CO[C@H]1CN(C)C(=O)Nc1ccc2c(c1)OCO2	-82.4*	-1.3
O=C(NCC[C@H]1CC[C@@H](NC(=O)C2CC2)[C@@H](CO)O1)Nc1ccc(C(F)(F)F)cc1	-19.2	-99.7*
C[C@H](CO)N1C[C@H](C)[C@@H](CN(C)Cc2ccc(C(=O)Nc3ccccc3N)cc2)Oc2ccc(NC(=O)C3CC3)cc2CC1=O	-46.9	-3.1
CCC(=O)N1CC2(C1)CN(Cc1ccc(OC)cc1)[C@H](CO)c1[nH]c3cc(OC)ccc3c12	-64.4	-0.6
O=C(CCN1CCCCC1)NCC[C@H]1CC[C@H](NC(=O)C2CCOCC2)[C@@H](CO)O1	13.0	-0.2
Cc1noc(C)c1NC(=O)Nc1ccc2c(c1)C(=O)N([C@H](C)CO)C[C@H](C)[C@@H](CN(C)Cc1ccc(Cl)c(Cl)c1)OCCCC[C@@H](C)O2	-32.4	5.4
CNC[C@@H]1Oc2cc(-c3ccccc3F)ccc2S(=O)(=O)N([C@@H](C)CO)C[C@H]1C	-44.8	-0.6
C[C@H]1CN([C@@H](C)CO)C(=O)c2c(c3ccccc3n2C)-c2ccccc2CO[C@@H]1CN(C)C(=O)Nc1cccc(C(F)(F)F)c1	-94.4*	11.9
COc1ccc(NC(=O)N(C)C[C@H]2Oc3ccc(NC(=O)Nc4ccc(C(F)(F)F)cc4)cc3CC(=O)N([C@H](C)CO)C[C@@H]2C)cc1	-88.1*	11.1
CCCC(=O)Nc1ccc2c(c1)OC[C@@H](C)N(C(=O)CC1CC1)C[C@H](C)[C@H](OC)CN(C)C2=O	-18.0	nt
C[C@H]1CN([C@@H](C)CO)C(=O)c2cccc(NC(=O)CCCCCC(=O)Nc3ccccc3N)c2O[C@@H]1CN(C)Cc1ccc(-c2ccccc2)cc1	-92.7*	-14.3
CCC(=O)N1CC2(C1)CN(Cc1ccc(Cl)cc1)[C@H](CO)c1[nH]c3cc(OC)ccc3c12	?	7.2
CCCN(C)C[C@H]1OCCCC[C@H](C)Oc2ccc(NC(=O)Nc3cccc4ccccc34)cc2C(=O)N([C@@H](C)CO)C[C@H]1C	-91.2*	-2.0
C[C@H]1CCCCO[C@@H](CN(C)Cc2ccc(C(=O)O)cc2)[C@@H](C)CN([C@@H](C)CO)C(=O)c2cc(NC(=O)c3ccccc3)ccc2O1	-31.7	-2.1
COc1ccccc1C#Cc1ccc2c(c1)[C@H]1[C@H](CCN1S(=O)(=O)c1ccccc1)[C@H](CO)N2	-66.5	-2.5
C[C@H](CO)N1C[C@H](C)[C@@H](CN(C)C(=O)Nc2ccc(F)cc2)Oc2ccc(NC(=O)Nc3ccc(C(F)(F)F)cc3)cc2CC1=O	-87.6*	16.9
C[C@H]1CN([C@@H](C)CO)C(=O)c2cccc(NC(=O)c3ccc(-c4nccs4)cc3)c2O[C@@H]1CN(C)Cc1ccccc1	-17.8	2.2
CCC(=O)N1CC2(C1)[C@H](c1ccc(-c3cccc(OC)c3)cc1)[C@H](CO)N2C(C)=O	-5.3	-7.1
COc1ccc(NC(=O)Nc2cccc3c2O[C@H](CN(C)Cc2ccc(-c4ccccc4)cc2)[C@@H](C)CN([C@@H](C)CO)C3=O)cc1	-86.2*	-1.5
O=C(NCC[C@H]1CC[C@@H](NC(=O)C2CC2)[C@H](CO)O1)Nc1ccc(C(F)(F)F)cc1	-25.3	19.8
CCCN(C)C[C@H]1OCCCC[C@@H](C)Oc2ccc(NS(=O)(=O)c3ccc(C)cc3)cc2C(=O)N([C@H](C)CO)C[C@H]1C	-89.3*	20.5
